Rows were chosen to be rich in hits. Some 19% of all compounds tested hit in one or more screens of this group.
IL-1B inflam inh: blocks inflammasome-driven IL-1 beta release | THP-1 LPS/ATP IL-1B secretion, AlphaLISA, 16 h; active compounds read low | activity change, % at 57.5 µM | hit rate 4.7% among 360,000 | AID 743279; in the data active = activity change below about -50%; inconclusive = mostly about -30% to -49%
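THP-1 cells pretreated 1 hr with compounds (up to 57.5 uM final), then stimulated with LPS (250 ng/mL final) plus ATP (1.25 mM final); secreted IL-1B measured by AlphaLISA after 16 hr, decreased signal indicating inhibition.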
DT40 TDP1 CPT: growth inhibition of DT40 Tdp1-/-;hTDP1 cells with camptothecin (screen for TDP1 inhibitors). chicken DT40 Tdp1-/-;hTDP1 cells + 20 nM CPT, ATP luminescence, 48 h. Potency, µM (top dose mostly 46.2 µM), for the others: at the top dose activity change, negative = growth inhibition, actives largely listed as inhibitors. hit rate 12% among 420,000; note: potency is the fitted concentration of half-maximal effect; nearly all actives have a fitted effect of over 55% in size
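Chicken DT40 Tdp1-/- cells stably complemented with human TDP1 were seeded at 400 cells/well in medium containing 20 nM camptothecin, exposed to pin-transferred compounds, and grown at 37 °C for at least 48 hr. Viability was read as ATP luminescence.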
HT1080 IDH1KD tx: toxicity to HT-1080 IDH1 knockdown cells (counter line); HT-1080 IDH1 knockdown viability, ATP luminescence, 48 h; Potency, µM (doses to about 46.1 µM), for the others: at the highest dose activity, negative = toxicity, most hits filed as cytotoxic; hit rate 2% among 360,000; AID 686971;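 note: potency is the fitted concentration of half-maximal effect; 0% = DMSO wells and -100% = cell-free medium wells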
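Luminescent ATP read-out (CellTiter-Glo, 10 min at room temperature) after 48 h compound exposure at 37 °C gave viability of IDH1-knockdown HT-1080 cells. Activity was normalised to DMSO and cell-free wells, then fitted as concentration-response curves.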
HT1080NT lethal: kills 2HG-producing HT-1080-NT fibrosarcoma cells; HT-1080-NT fibrosarcoma viability, CellTiter-Glo ATP luminescence, 48 h; Potency, µM (top dose mostly 46.1 µM), without a hit: top-dose activity, negative = less viability, most hits filed as cytotoxic; hit rate 1.6% among 360,000; AID 686970;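 note: NT is the 2HG producing partner of a matched IDH1 knockdown line; potency is the fitted concentration of half-maximal effect; 0% = DMSO-treated cells and -100% = media-only wells without cells; nearly all actives have a fitted effect of over 55% in size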
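Viability by CellTiter-Glo luminescence after 48 h compound exposure at 37C of HT-1080-NT cells (750/well, RPMI, 5% FBS). % activity scaled between DMSO wells and medium-only wells, then curve-fitted and categorized by curve class.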
DT40 TDP1 no CPT: qHTS for Inhibitors of human tyrosyl-DNA phosphodiesterase 1 (TDP1): qHTS in cells in absence of CPT; AID 686978, 2013; Potency, µM (series often up to 46.2 µM), for inactives: at the top dose activity change, negative = growth inhibition, actives largely listed as inhibitors; DT40 Tdp1-/- hTDP1 cells, no CPT, ATP luminescence, 48 h; hit rate 15% among 420,000; note: potency is the fitted concentration of half-maximal effect; nearly all actives have a fitted effect of over 55% in size
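Growth of hTDP1-complemented DT40 Tdp1-knockout cells is measured by ATP luminescence after at least 48 hr compound exposure at 37 °C, with DMSO substituting for the 20 nM CPT used in the parallel screen.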
* = called active by the depositor; i = inactive; u = inconclusive; x = no result shown; [ ] = another dose, or the depositor's remark. Unless noted, calls come from the whole dose curve; as a rule, active = well fitted curve in the direction sought with a large enough effect; inconclusive = small, poorly fitted or top-dose-only effect, or another doubt; inactive = no such curve, though single readings can be large; an effect the other way counts as inactive or inconclusive. Unless noted, % is set by controls: 0 for no effect and ±100 for the full control effect.

SMILES	IL-1B inflam inh	DT40 TDP1 CPT	HT1080 IDH1KD tx	HT1080NT lethal	DT40 TDP1 no CPT
COc1ccc(CNS(=O)(=O)c2ccc(-n3cccn3)cc2)cc1	0.0	u	-14.9%	0.3%	u
O=C(CCNC(=O)c1ccccc1Cl)Nc1nnc(C2CC2)s1	21.6	3.8%	4.5%	-0.9%	-12.6%
CCC(C)Nc1nc(-c2c[nH]c3ccccc23)cs1 (stereo not given)	-81.8*	-27.5%	u	u	u
CCCN(CCC)C(=O)c1cc2c(=O)n3cccc(C)c3nc2s1	15.3	u	-3.3%	-3.0%	18.4µM*
CCOC(=O)c1cnc2c(OC)cccc2c1N1CCN(c2ccccc2F)CC1	x	18.4µM*	x	x	18.4µM*
C=CCSC(=C(C#N)C#N)c1cc2c([nH]1)CCCC2	-114.6*	10.3µM*	16.4µM*	16.4µM*	11.6µM*
COC(=O)CN1C(=O)[C@H]2[C@@H](/C=C/c3ccccc3)N3C(=O)CN(Cc4ccc(-c5ccccc5)cc4)C(=O)[C@@]3(C)[C@H]2C1=O	-8.7	25.9µM*	-15.4%	u	u
Cc1cccc(NC(=O)CSCC(=O)Nc2cc(Cl)ccc2N2CCN(C)CC2)c1	-79.2*	u	14.6µM*	14.6µM*	u
COc1cc(OC)cc(C2=Cc3ccccc3C(CC(=O)c3ccco3)N2c2ccc(-c3cncnc3)cc2)c1 (stereo not given)	-6.7	8.2µM*	-2.4%	-22.6%	u
CC(NCc1ccccc1O)c1ccccc1 (stereo not given)	9.8	-15.3%	-3.1%	2.2%	21.7%
COc1cc(C(=O)N2CCc3c([nH]c4ccccc34)C2c2ccc(C)cc2)cc(OC)c1OC (stereo not given)	x	16.4µM*	x	x	u
Cc1ccc(NC(=O)c2cc(S(=O)(=O)N3CCCCC3)cs2)cc1	-73.4*	-9.0%	-4.3%[9.24 µM]	u	-19.9%
Cc1ccccc1-n1ncc(C(C)NS(=O)(=O)c2sccc2C)c1C (stereo not given)	5.7	u	-13.1%	0.0%	u
CC(=O)CC(=O)NC(=NC1CCCCC1)Nc1nc(C)cc(C)n1	-6.6	u	-12.0%	-2.7%	u
O=C(CN1C(=O)CC(c2ccc(F)cc2)=Nc2ccccc21)NCc1ccccc1Cl	x	u	x	x	25.9µM*
CCOC(=O)N1CCN(Cc2nc3cc(NC(=O)c4ccccc4OC)ccc3n2C(C)C)CC1	x	3.66µM*	x	x	2.31µM*
CCN(C)C1CN(Cc2cn(Cc3cc(C)cc(C)c3)nn2)S(=O)(=O)C1 (stereo not given)	-52.0*	-1.3%	6.8%	16.3%	-22.9%
Cc1ccccc1OCC(=O)NC(=S)Nc1ccc2c3c(cccc13)CC2	-1.8	18.4µM*	-1.9%	8.5%	18.4µM*
Cc1ccnc(NC(=O)C2CC(=O)N(c3ccc4c(c3)OCCO4)C2)c1 (stereo not given)	-0.2	-13.0%	1.1%	-2.2%	10.4%
COc1ccc(CC(=O)NC2CCN(Cc3nnnn3C(C)(C)C)CC2)cc1OC	0.0	-4.7%	1.2%	0.6%	-2.5%
Cc1ccccc1OCCOC(=O)c1ccc(S(=O)(=O)N2CCCC2)cc1	-8.3	-4.1%	-4.8%	0.8%	3.0%
COc1cc(/C=N/NC(=O)c2ccncc2)ccc1OC(=O)c1cc(OC)c(OC)c(OC)c1	28.8	7.5%	-8.3%	2.4%	-5.2%
CNc1c([N+](=O)[O-])cnn1-c1ccc(Cl)cc1	-0.4	-5.7%	-3.7%	-6.2%	-7.1%
COc1cccc(S(=O)(=O)N(C)C[C@H]2OCc3cnnn3CCCC(=O)N([C@H](C)CO)C[C@H]2C)c1	-19.5	-7.2%	-10.1%	-3.9%	-9.7%
CCN1CCN(c2ncc3c(n2)CCN(Cc2ccc(OC)c(OC)c2)C3)CC1	x	-8.0%	x	x	-13.7%
SMILES	IL-1B inflam inh	DT40 TDP1 CPT	HT1080 IDH1KD tx	HT1080NT lethal	DT40 TDP1 no CPT
O=C1CCCc2cc3c(cc21)CC1(C3)Cc2cc3c(cc2C1)C(=O)CCC3	0.0	3.66µM*	u	u	4.61µM*
O=C(Nc1ccc([N+](=O)[O-])cc1)C(Cc1ccccc1)N1C(=O)c2cccc3cccc(c23)C1=O (stereo not given)	54.9	u	-27.3%	u	5.17µM*
CC(=O)Nc1nnc(SCC(=O)N2CCCc3ccccc32)s1	15.8	1.1%	1.3%	-0.5%	0.0%
CC(=O)Nc1nc(-c2ccc3c(c2)CCN3C(=O)C2CC2)c(C)s1	-5.4	1.46µM*	u	-26.6%	1.3µM*
COc1ccc(NC(=O)CSC2CC(=O)N(c3ccc4c(c3)OCCO4)C2=O)cc1 (stereo not given)	21.4	20.6µM*	-8.7%	-0.3%	23.1µM*
Cc1ccc(CN2CCN(C(=O)c3cccc4ccccc34)CC2)cc1	u	u	-8.0%	-1.1%	23.1µM*
CC1(C(=O)NCc2cccc3ccccc23)CCN1Cc1cccc2c1OCO2 (stereo not given)	u	23.1µM*	u	u	14.6µM*
CN(C)CCNC(=O)c1cccc2c(-c3ccc(F)c(F)c3)coc12	-21.1	u	u	u	u
COc1ccc(CNC(=O)C2CCCN2)cc1OC (stereo not given)	26.6	-3.4%	21.1%	5.4%	-18.0%
CC(C)C(=O)NCCc1nc2ccccc2n1C	-8.5	-2.3%	16.9%	19.8%	-0.9%
CC(=O)c1c(C)nc2nc(-c3ccccc3)nn2c1C	x	-4.5%	x	x	-8.4%
Cn1c(/C(C#N)=C/c2ccccc2Br)nc2ccccc21	x	14.6µM*	x	x	11.6µM*
COc1c(C)cc(S(=O)(=O)NCc2ccco2)c(C)c1C	-12.3	-3.1%	11.4%	9.8%	-6.5%
Clc1cccc(Cn2ncc3ccccc32)c1	23.7	-16.2%	0.0%	0.9%	-14.6%
COC(=O)c1ccccc1-c1ccc(C(c2c(C)[nH][nH]c2=O)c2c(C)[nH][nH]c2=O)o1	u	u	u	u	20.6µM*
